# Experimental data: PubChem BioAssay (NCI)
# Compounds without any hit were thinned out: in the full panel of roughly 79,000, 15% have a hit. Values without a mark were called inactive. The source made the active and inactive calls. Rule as the data show it: active = growth inhibition above about 70%; inactive = the rest.
# Experiments:
# [1] = NCI Yeast Anticancer Drug Screen. Data for the rad52 strain (AID 147);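 also: 0% = growth of vehicle-treated control cultures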; details: S. cerevisiae rad52 mutant growth inhibition, active compounds read high
# Outline: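 Growth of repair-deficient yeast cells was compared between compound-treated and vehicle-treated cultures to give percent inhibition.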
# [2] = NCI Yeast Anticancer Drug Screen. Data for the wt1 strain (AID 149);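 also: 0% = growth of vehicle-treated wt1 cultures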; details: S. cerevisiae wt1 strain (SPY 50644) growth inhibition, active compounds read high
# Outline: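 Compounds are added to wt1 yeast cultures. Growth is then measured. Inhibition is expressed relative to vehicle-treated controls.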
# [3] = NCI Yeast Anticancer Drug Screen. Data for the rad50EPP+ strain (AID 151);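 also: 0% = growth of vehicle-treated control cultures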; details: S. cerevisiae rad50 mutant strain, active compounds read high
# Outline: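 Measured: growth inhibition of rad50EPP+ yeast. Reference: vehicle-treated controls. Screen uses strains with defined genetic alterations in DNA damage repair or cell cycle control.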
# [4] = NCI Yeast Anticancer Drug Screen. Data for the mgt1 strain (AID 153); details: S. cerevisiae mgt1 mutant growth inhibition, active compounds read high
# Outline: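 Compounds were applied to mgt1 mutant yeast, and growth was then compared against vehicle-treated control cultures to give percent inhibition.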
# [5] = NCI Yeast Anticancer Drug Screen. Data for the rad50 strain (AID 155);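 also: 0% = growth of vehicle-only cultures of the same strain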; details: S. cerevisiae rad50 strain growth inhibition, active compounds read high
# Outline: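 Inhibition values express reduced yeast growth in compound-treated cultures relative to vehicle-treated controls.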
# [6] = NCI Yeast Anticancer Drug Screen. Data for the mec2-1 strain (AID 157); details: S. cerevisiae mec2-1 strain, active compounds read high
# Outline: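 Compounds were applied to mec2-1 yeast cells. Their growth was then compared with that of vehicle-treated cultures to give growth inhibition.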
# [7] = NCI Yeast Anticancer Drug Screen. Data for the rad14 strain (AID 159);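 also: 0% = growth of vehicle-treated control cultures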; details: S. cerevisiae rad14 strain growth inhibition, active compounds read high
# Outline: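 A mutant yeast strain defective in DNA damage repair is treated with compound; inhibition of its growth is scored against untreated, vehicle-exposed cultures.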
# [8] = NCI Yeast Anticancer Drug Screen. Data for the sgs1 mgt1 strain (AID 161);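 also: 0% = growth of cultures given vehicle only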; details: S. cerevisiae sgs1 mgt1 strain, active compounds read high
# Outline: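 Yeast cells carrying a defined DNA-repair defect were exposed to test compounds. Growth inhibition was measured relative to vehicle-treated controls.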
# [9] = NCI Yeast Anticancer Drug Screen. Data for the CLN2oe strain (AID 163);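 also: 0% = growth of vehicle-only control cultures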; details: S. cerevisiae CLN2oe strain, active compounds read high
# Outline: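 Cells of an engineered yeast line with disturbed cell-cycle regulation are treated with compound. Inhibition of growth is then calculated relative to the vehicle-treated reference.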
# [10] = NCI Yeast Anticancer Drug Screen. Data for the cln2 rad14 strain (AID 165);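 also: 0% = growth equal to vehicle treated cultures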; details: S. cerevisiae cln2 rad14 strain, active compounds read high
# Outline: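 Strain: cln2 rad14 yeast, altered in cell cycle control and DNA damage repair. Read-out: growth inhibition vs vehicle.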
# [11] = NCI Yeast Anticancer Drug Screen. Data for the bub3 strain (AID 167); details: S. cerevisiae bub3 mutant strain, active compounds read high
# Outline: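 Steps: expose the mutant yeast strain to compound; grow alongside vehicle-treated cultures; measure growth; express inhibition against the vehicle cultures.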
# [12] = NCI Yeast Anticancer Drug Screen. Data for the wt2 strain (AID 169);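 also: 0% = growth of vehicle-treated yeast cultures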; details: S. cerevisiae wt2 strain growth inhibition, active compounds read high
# Outline: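 Growth of compound-treated yeast is measured and expressed as inhibition relative to vehicle-only controls.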
# [13] = NCI Yeast Anticancer Drug Screen. Data for the mlh1 strain (AID 171);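 also: 0% = growth of vehicle-treated control cultures of the same strain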; details: S. cerevisiae mlh1 strain growth inhibition, active compounds read high
# Outline: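 Test agents were incubated with yeast bearing a defined DNA damage repair or cell cycle control alteration; values are growth inhibition normalised to vehicle-treated cultures.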
# [14] = NCI Yeast Anticancer Drug Screen. Data for the sgs1 strain (AID 173);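 also: 0% = growth of vehicle-only control cultures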; details: S. cerevisiae sgs1 mutant, active compounds read high
# Outline: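 Strain with an altered DNA repair or cell cycle pathway exposed to compound. Growth then measured. Value = inhibition versus vehicle control.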
# [15] = NCI Yeast Anticancer Drug Screen. Data for the mlh1 rad18 strain (AID 175); details: S. cerevisiae mlh1 rad18 strain growth inhibition, active compounds read high
# Outline: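 A repair-deficient yeast strain is exposed to test compound, and growth is scored relative to vehicle-treated controls.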
# [16] = NCI Yeast Anticancer Drug Screen. Data for the rad18 strain (AID 177); details: S. cerevisiae rad18 mutant growth inhibition, active compounds read high
# Outline: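 DNA-repair-defective yeast; compound treatment; growth inhibition scored against vehicle.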
# [17] = at 5.0 µM (retest, dose inferred, filed as 0.5)
# [18] = at 50.0 µM (retest, dose inferred, filed as 5.0)
smiles,measurement,setting,value
CC/C(=C(\c1ccccc1)c1ccc(OCC[N+](C)(C)C)cc1)c1ccccc1,growth inhibition,[1]; at 1.2 µM,0%
same,growth inhibition,[1]; at 3.7 µM,68%
same,growth inhibition,[1]; at 11.0 µM,99% (active)
same,growth inhibition,[1]; at 33.0 µM,99% (active)
same,growth inhibition,[1]; at 100.0 µM,99% (active)
same,growth inhibition,[2]; at 1.2 µM,-4%
same,growth inhibition,[2]; at 3.7 µM,12%
same,growth inhibition,[2]; at 11.0 µM,98% (active)
same,growth inhibition,[2]; at 33.0 µM,99% (active)
same,growth inhibition,[2]; at 100.0 µM,99% (active)
same,growth inhibition,[3]; at 1.2 µM,3%
same,growth inhibition,[3]; at 3.7 µM,18%
same,growth inhibition,[3]; at 11.0 µM,94% (active)
same,growth inhibition,[3]; at 33.0 µM,98% (active)
same,growth inhibition,[3]; at 100.0 µM,99% (active)
same,growth inhibition,[4]; at 1.2 µM,-1%
same,growth inhibition,[4]; at 3.7 µM,55%
same,growth inhibition,[4]; at 11.0 µM,99% (active)
same,growth inhibition,[4]; at 33.0 µM,99% (active)
same,growth inhibition,[4]; at 100.0 µM,99% (active)
same,growth inhibition,[5]; at 1.2 µM,7%
same,growth inhibition,[5]; at 3.7 µM,85% (active)
same,growth inhibition,[5]; [17],70% (active)
same,growth inhibition,[5]; at 11.0 µM,97% (active)
same,growth inhibition,[5]; at 33.0 µM,98% (active)
same,growth inhibition,[5]; [18],70% (active)
same,growth inhibition,[5]; at 50.0 µM,90% (active)
same,growth inhibition,[5]; at 100.0 µM,99% (active)
same,growth inhibition,[6]; at 1.2 µM,-6%
same,growth inhibition,[6]; at 3.7 µM,33%
same,growth inhibition,[6]; [17],31%
same,growth inhibition,[6]; at 11.0 µM,99% (active)
same,growth inhibition,[6]; at 33.0 µM,99% (active)
same,growth inhibition,[6]; [18],31%
same,growth inhibition,[6]; at 50.0 µM,93% (active)
same,growth inhibition,[6]; at 100.0 µM,99% (active)
same,growth inhibition,[7]; at 1.2 µM,0%
same,growth inhibition,[7]; at 3.7 µM,88% (active)
same,growth inhibition,[7]; at 11.0 µM,99% (active)
same,growth inhibition,[7]; at 33.0 µM,99% (active)
same,growth inhibition,[7]; at 100.0 µM,99% (active)
same,growth inhibition,[8]; [17],74% (active)
same,growth inhibition,[8]; [18],74% (active)
same,growth inhibition,[8]; at 50.0 µM,91.3% (active)
same,growth inhibition,[9]; at 1.2 µM,-7%
same,growth inhibition,[9]; at 3.7 µM,10%
same,growth inhibition,[9]; at 11.0 µM,98% (active)
same,growth inhibition,[9]; at 33.0 µM,99% (active)
same,growth inhibition,[9]; at 100.0 µM,99% (active)
same,growth inhibition,[10]; [17],21%
same,growth inhibition,[10]; [18],21%
same,growth inhibition,[10]; at 50.0 µM,91% (active)
same,growth inhibition,[11]; at 1.2 µM,-3%
same,growth inhibition,[11]; at 3.7 µM,36%
same,growth inhibition,[11]; [17],22%
same,growth inhibition,[11]; at 11.0 µM,99% (active)
same,growth inhibition,[11]; at 33.0 µM,99% (active)
same,growth inhibition,[11]; [18],22%
same,growth inhibition,[11]; at 50.0 µM,91.5% (active)
same,growth inhibition,[11]; at 100.0 µM,99% (active)
same,growth inhibition,[12]; at 1.2 µM,-2%
same,growth inhibition,[12]; at 3.7 µM,55%
same,growth inhibition,[12]; at 11.0 µM,99% (active)
same,growth inhibition,[12]; at 33.0 µM,99% (active)
same,growth inhibition,[12]; at 100.0 µM,99% (active)
same,growth inhibition,[13]; at 1.2 µM,-7%
same,growth inhibition,[13]; at 3.7 µM,70% (active)
same,growth inhibition,[13]; at 11.0 µM,99% (active)
same,growth inhibition,[13]; at 33.0 µM,99% (active)
same,growth inhibition,[13]; at 100.0 µM,99% (active)
same,growth inhibition,[14]; at 1.2 µM,-7%
same,growth inhibition,[14]; at 3.7 µM,65%
same,growth inhibition,[14]; at 11.0 µM,99% (active)
same,growth inhibition,[14]; at 33.0 µM,99% (active)
same,growth inhibition,[14]; at 100.0 µM,99% (active)
same,growth inhibition,[15]; [17],27%
same,growth inhibition,[15]; [18],27%
same,growth inhibition,[15]; at 50.0 µM,90.1% (active)
same,growth inhibition,[16]; at 1.2 µM,3%
same,growth inhibition,[16]; at 3.7 µM,86% (active)
same,growth inhibition,[16]; at 11.0 µM,99% (active)
same,growth inhibition,[16]; at 33.0 µM,99% (active)
same,growth inhibition,[16]; at 100.0 µM,99% (active)
